Experimental data taken from ChEMBL document CHEMBL3988442, “University of Dundee, Small-Polar-MMV Screening Library” (2021).
Among all 48,000 compounds or so, about 13,000 (27%) showed an effect of 50% or more. The list shows a part of the results.

tested on: Wolbachia pipientis; assay: Anti-Wolbachia Cell-Based Screen; format: functional; parameters: scale not given: in the data most compounds retested in dose-response had high values; details: 5 µM

Compound	Percent Effect [%]
O[C@@H]1C[C@@H](c2nc(-c3ccccc3)no2)N(Cc2ccncc2)C1	-6.257
Cc1nc(NC(=O)CN2C(=O)c3ccccc3NC2C(C)C)sc1C (centres undefined)	126.1
Cc1cccc(Cn2ccc(NS(C)(=O)=O)n2)c1	-2.498
CC(C)n1cc(S(=O)(=O)N2CCCCC2)cn1	6.255
COCCOc1ccc(CNc2cnc3ccccc3n2)cn1	132.7
CCC(=O)N1CCCCC1c1nc(N(C)C)ncc1-c1cc(C)no1 (centres undefined)	127.9
Cn1cc(-c2cc(C(F)(F)F)n(CCCN)n2)cn1	106
CNC(=O)c1ccc(CN(C)C(=O)Nc2nnc(C(C)C)s2)cc1	109.8
COCCN1CCN(Cc2ccc(OCc3nccn3C)cc2)CC1	100.2
CCC1=N[C@@]2(CC[C@@H]3CN(C(=O)NC(C)C)C[C@@H]32)C(=O)N1C	-5.226
CN(C)Cc1nc(C(C)(C)NC(=O)c2cccc3ccccc23)no1	-8.122
Cc1ccccc1N1CCN(C(=O)c2cnn(C(C)C)c2)C(C)C1 (centres undefined)	2.986
O=C1N(Cc2cccc(F)c2F)CCCC1(O)CNCC1CCCCC1 (centres undefined)	-14.65
CN(C)C(=O)[C@H]1CC[C@@H]2[C@@H](CCN2C(=O)N(C)C)O1	-14.11
CCC(CC)CN(C)Cc1nc(-c2ccccc2NS(C)(=O)=O)oc1C	-3.021
CSCC[C@H](N)C(=O)N1CC(Oc2ccccc2C)C1	-5.947
CS(=O)(=O)NCC1CCCN(C(=O)COCC(F)(F)F)C1 (centres undefined)	-5.002
COCCn1cc(C(=O)N2CCCC2c2cccc(F)c2)ccc1=O (centres undefined)	1.276
O=C(CCn1cccn1)NCC(c1cccs1)N1CCOCC1 (centres undefined)	0.8626
CCOC(=O)CNC(=O)N1CCC(OC)c2ccccc2N(C)C(=O)C1 (centres undefined)	109.7
COCC(=O)N1CCC2(COCc3cnc(-c4ccccc4)nc32)C1 (centres undefined)	-5.335
OC1(CNc2ccc(Br)cn2)CCOCC1	9.923
O=C(O)C(F)(F)F.O=C1NC(c2ccccc2)=N[C@@]12CC[C@@H]1CN(Cc3ccccc3)C[C@@H]12	4.255
O=C(N1CCOCC1CO)C1(c2cccs2)CCCC1 (centres undefined)	1.205
CC(=O)Nc1ccc(CNCc2cccnc2N(C)C)cc1	96.06

Compound	Percent Effect [%]
Cc1ccc(CN(Cc2[nH]cnc2C)C2CC(C)(C)NC(C)(C)C2)o1.O=C(O)CC(O)(CC(=O)O)C(=O)O	115.3
CS(=O)(=O)CCN1CCSCC1c1ccc(Cl)cc1 (centres undefined)	-3.973
CC(C)(C)C(=O)NC(c1nccs1)C1CCN(CC2CCCCC2)CC1.Cl (centres undefined)	130.3
CCN(CC(=O)N(C)C)C(=O)C(C)(C)c1ccc2c(c1)OCCO2	-3.526
CC(C)C1SCC(=O)Nc2c1cnn2-c1ccc(F)cc1 (centres undefined)	81.09
OC1CCN(c2ccccc2NCc2nc(-c3cccs3)no2)CC1	8.395
COc1ccc(/C=C/CN2CCCC3(C2)CN(C)C(=O)O3)cc1 (centres undefined)	-36.85
Cc1cccc(OCCC(=O)N(C)CC(C)C#N)c1C (centres undefined)	20.16
Cn1c(C(F)(F)F)nn(CCNC(=O)Nc2ccccc2F)c1=O	4.89
CC(C)c1n[nH]c(C2CN(C(=O)CCCn3cccn3)CCO2)n1 (centres undefined)	-13
Cn1cc(N2CC3(COCCN(Cc4ccsc4)C3)OCC2=O)cn1.O=C(O)C(F)(F)F (centres undefined)	-6.124
CCc1ccc(C(=O)N2CCN(CC(C)O)CC2)o1 (centres undefined)	-6.937
CC(NCc1cn(CCC(N)=O)c2ccccc12)c1nncn1C (centres undefined)	-5.557
Cc1nc(C)n(CCNC(=O)C(C)n2ccnc2C(C)C)n1 (centres undefined)	-3.784
CC1CN(c2ccc(CNC(=O)NCc3ccoc3)cn2)CCO1 (centres undefined)	4.131
CC(C)C(=O)N1CCC(C2C(=O)Nc3ccccc32)CC1 (centres undefined)	-15.74
CCCC1(CNCc2ncc[nH]2)CCC1	-4.212
Cc1ccc(C)c(-n2ncc(C(=O)NCC3COC(C)(C)O3)c2N)c1 (centres undefined)	185.5
Cn1cc(Cl)cc1C(=O)N1CCC2(CCCN(CC3CCC3)C2=O)C1 (centres undefined)	-14.89
CN(CCCO)Cc1cc(Cl)ccc1OCC(O)CN1CCCCCC1 (centres undefined)	86.94
Cc1ccc(C(=O)N2CCC(O)(CN3CCc4ccccc4C3)C2)s1 (centres undefined)	99.66
COc1ccc(C2(c3nc(-c4cccnc4)no3)CCOCC2)cc1	-4.756
CN1C[C@@H](n2cnc(-c3ccccc3)c2-c2ccccn2)C[C@H]1C(=O)O	-24.01
Cc1cc(NC(=O)Cn2cnc(-c3cccs3)cc2=O)sn1	24.65
CCn1nc(C)c(CNC(=O)NCC(C)(O)c2ccccc2)c1C (centres undefined)	3.084

Compound	Percent Effect [%]
CC(NC(=O)c1ccc(CS(C)(=O)=O)o1)c1ccc(F)c(F)c1 (centres undefined)	-18.18
N#Cc1cc(Br)ccc1NC1CCN(CC(N)=O)CC1	-6.071
CNC(=O)Cc1noc(-c2cc3c(s2)CCCC3)n1	9.229
CC(C)CNC(=O)CNC(=O)NCC(O)c1ccc2ccccc2c1 (centres undefined)	1.707
Cn1cccc1C1CCCN1C(=O)NCCCn1cccn1 (centres undefined)	-1.835
CC(=O)c1ccc(-c2cnn(CC(=O)Nc3ccnn3C)c2)nc1	-6.817
COc1ccc(-c2cccc(-c3ccn(CCCN(C)C)n3)c2)nn1	-20.49
NCCC(=O)N1CCC2(CC1)CN(C(=O)c1ccc(Cl)cc1)CCO2	94.29
CC(C)(N)c1cn(C2CCN(c3ncccc3Cl)CC2)nn1	-9.362
CC(NC1(CNC(=O)OC(C)(C)C)CCOCC1)c1ccccc1 (centres undefined)	3.949
CCn1ncc2c1C(COCC1CC1)N(Cc1c(C)noc1C)CC2.O=C(O)C(F)(F)F.O=C(O)C(F)(F)F (centres undefined)	-2.948
Cc1cccc(N2CCOCC3(C2)CN(c2cnn(C)c2)C(=O)CO3)n1.O=C(O)C(F)(F)F (centres undefined)	85
Cc1cnc(C)c(N2CCCC(CO)(Cc3ccccc3C)C2)n1 (centres undefined)	-4.771
CNCCNc1ccc(-c2nc(-c3cccc(OC)c3OC)no2)cn1	-9.505
CCc1ccsc1C(=O)N1CCN(CCN2C(=O)CCC2=O)CC1	117.8
CC(C)(C)c1ccn(C2(C(=O)O)CCN(c3nccc(N)n3)CC2)n1	-5.25
CCC(C)Nc1ccc(-c2nc(-c3cccc(OC)c3OC)no2)cn1 (centres undefined)	24.9
Cc1cccc(CN(Cc2ccccn2)Cc2ncc(C(C)(C)C)o2)c1	-46.43
CCc1nc(C2CCCN2C(=O)CCc2cccs2)no1 (centres undefined)	-2.964
O=C(Nc1ccc(F)cc1-c1nc(C2CC2)no1)N1CC[C@@H](O)C1	96.09
COCC(=O)N1CCCC(C)(c2nncn2C)C1 (centres undefined)	100.7
CCCc1cc(CN(C)C2CCSCC2)n[nH]1	-21.94
Cc1nn(C)c(N2CCOCC2)c1CNC1CCOc2ccccc21 (centres undefined)	-6.51
COc1c(F)cc(F)cc1-c1nc2c([nH]1)CCNC2	-0.5434
Cc1ncsc1CCN(C)C(=O)CN1CC2(CCNCC2)OC1=O	-5.863

Compound	Percent Effect [%]
Cc1ccc(C(=O)NS(C)(=O)=O)cc1-n1cccc1	119
Cc1nc(CN2C(=O)CC3(CCN(C(N)=O)CC3)c3ccccc32)cs1.O=C(O)C(F)(F)F	-9.244
Cc1cc(-n2nc(C)nc2-c2cn(CCN)nn2)ccn1	-45.52
O=C(CN1CCNC1=O)NCc1ccc2sccc2c1	117.7
O=C(Nc1ccc(Cl)cn1)C1CCN(CCc2ccccn2)CC1	5.331
O=C(CCc1cn[nH]c1)N1CCC(C2CCN(c3ncccn3)CC2)C1 (centres undefined)	-3.024
CC(NC(=O)c1cccs1)C(=O)NCc1ccccc1CN1CCCC1 (centres undefined)	1.8
O=C(NCC1CC(=O)N(CCc2ccccc2)C1)c1ccon1 (centres undefined)	4.92
COc1ccccc1CNC(=O)Cn1ncc2c1c(C)nn2C	14.16
COC(=O)[C@@H]1Cc2ncn(C)c2CN1S(=O)(=O)c1ccc(OC)cc1	2.654
CCN(CC)C(=O)c1nc2c(s1)CCN(C(=O)CCC(=O)OC)CC2	-10.26
CSCCNC(=O)c1ccc(OC2CCN(CC(C)(C)C)CC2)c(Cl)c1	-14.62
CC(C)N(C)Cc1cncc2c1CCN(C(=O)c1ccccc1F)C2.Cl.Cl	-2.748
Cc1ccc(N2CC[C@@H]3O[C@@H](COCc4cccnc4)CC[C@@H]32)nn1.O=C(O)C(F)(F)F.O=C(O)C(F)(F)F	4.893
CCc1nc(CN2CCCN(C(=O)c3cn[nH]c3C)CC2)cs1	4.84
CCn1cnnc1CNC(=O)c1ccc(Cl)cc1F	9.197
Cc1ccc(Oc2ncccc2CNS(=O)(=O)N2CCOCC2)cn1	3.348
CN(C)S(=O)(=O)N1C[C@H]2CCC[C@@]2(COCc2cccnc2)C1.O=C(O)C(F)(F)F	15.15
COCCCNC(=O)CN1CCCC1c1c(C)nn(C)c1Cl (centres undefined)	-2.309
COc1cc2[nH]c(=O)c(CN3CCCC(CO)C3)cc2c(OC)c1OC (centres undefined)	1.788
Cn1cc(C2CCCN2C(=O)Cn2ccc3ccc(Cl)cc32)cn1 (centres undefined)	-41.07
O=C(CNC(=O)Nc1cccc(Cl)c1SC(F)F)NC1CC1	-13.14
CC(C)N1CCC(C(=O)N(C)CC(=O)c2ccc(O)cc2)CC1	-30.04
Cc1cccc(N2CCOCC3(C2)CN(c2ccccc2)C(=O)CO3)n1.O=C(O)C(F)(F)F (centres undefined)	109.1
